This is a sample that favours compounds with a hit; in the whole collection about 5.5% have one here.
CBFb RUNX1 block: CBF-beta/RUNX1 interaction disruption; AlphaScreen CBFb-His/RUNX1-biotin binding, biochemical; 230,000 tested, under 10 active; Q01196+Q13951; Potency, µM (series often up to 59.8 µM), for the others: at the highest dose activity, negative = inhibition, hits mostly inhibitors; further: % of control where 0% means no effect
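Compounds were screened at multiple concentrations against a preformed CBF-beta(His)/RUNX1(biotin) complex (30 nM of each) for 15 min at room temperature, followed by 90 min with nickel and streptavidin beads and AlphaScreen reading.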
CtBP-E1A inh: inhibitors of CtBP/E1A interaction | AlphaScreen GST-E1A/His-CtBP binding, 1536-well; active compounds read low | activity change, % (no concentration beside the values) | hit rate 0.49% among 340,000 | AID 651724; in the data active means activity change below about -65%; inconclusive means mostly about -30% to -63%; further: on the % scale 0 is the no-effect control and ±100 the full control effect
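Steps: dispense buffer (Tris pH 8.0, NaCl 300 mM, TCEP 1 mM, BSA, Tween 20); add 5X protein mix (GST-E1A, His-CtBP, 125 nM each); pin 23 nL compound; 2 h at 37 °C, dark; add 5X beads (50 ug/mL); 1 h; read.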
RORgamma inh: ROR gamma (mouse) transcription inhibition; P51450; Drosophila S2 Gal4-RORgamma UAS-luciferase reporter, 20 h; Potency, µM (titrated, usually from 53.6 µM), for inactives: top-dose activity change, negative = inhibition, actives largely listed as inhibitors; hit rate 5.4% among 310,000; further: potency means the concentration at half of the fitted maximal effect; on the % scale 0 is the no-effect control and ±100 the full control effect; nearly all actives have a fitted effect of over 60% in size
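Schneider cells (Drosophila), stable Gal4 DBD–ROR gamma + UAS-luc; 1 hr cmpd preincubation; Cu2+ induction 700 uM final; 20 hr ambient; luminescence.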
Six1-Eya2 inh: inhibitors of human Six1/Eya2 interaction. Q15475+O00167. AlphaScreen GST-Six1/His-Eya2 binding, biochemical; active compounds read low. activity change, % (no concentration beside the values). hit rate 0.56% among 360,000. AID 651725; in the data active means activity change below about -65%; inconclusive means mostly about -30% to -63%; further: on the % scale 0 is the no-effect control and ±100 the full control effect
Target sequence (O00167 whole entry, looked up): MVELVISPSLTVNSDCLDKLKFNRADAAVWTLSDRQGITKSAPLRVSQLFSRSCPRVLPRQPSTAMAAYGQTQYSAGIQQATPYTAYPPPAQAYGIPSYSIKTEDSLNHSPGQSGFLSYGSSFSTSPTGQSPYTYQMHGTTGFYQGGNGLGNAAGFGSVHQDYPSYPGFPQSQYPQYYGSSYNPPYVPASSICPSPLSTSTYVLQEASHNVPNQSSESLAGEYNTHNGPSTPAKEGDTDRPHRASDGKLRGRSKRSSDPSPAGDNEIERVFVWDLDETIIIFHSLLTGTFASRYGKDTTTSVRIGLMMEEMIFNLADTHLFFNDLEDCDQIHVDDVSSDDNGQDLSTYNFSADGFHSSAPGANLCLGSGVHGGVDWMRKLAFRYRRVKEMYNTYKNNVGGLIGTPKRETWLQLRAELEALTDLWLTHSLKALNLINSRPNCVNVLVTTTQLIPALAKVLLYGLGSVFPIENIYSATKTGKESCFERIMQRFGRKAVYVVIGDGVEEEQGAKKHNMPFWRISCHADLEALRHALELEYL
Target sequence (Q15475 whole entry, looked up): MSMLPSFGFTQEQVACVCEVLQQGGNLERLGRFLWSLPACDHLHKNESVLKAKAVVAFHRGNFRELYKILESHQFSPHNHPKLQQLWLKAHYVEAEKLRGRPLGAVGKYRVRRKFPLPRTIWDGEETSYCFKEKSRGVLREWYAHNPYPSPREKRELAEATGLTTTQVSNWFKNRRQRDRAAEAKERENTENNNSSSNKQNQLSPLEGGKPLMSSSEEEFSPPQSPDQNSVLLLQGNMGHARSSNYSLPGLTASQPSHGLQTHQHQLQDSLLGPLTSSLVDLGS
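Homogeneous AlphaScreen proximity assay pairing GST-Six1 with His-tagged Eya2 (added as 5X mix: 250 nM and 500 nM) in 50 mM Tris pH 8.0, 300 mM NaCl, 1 mM TCEP. Glutathione donor and nickel acceptor beads; 1 h, 37 °C, dark.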
Gal4-VP16 FLuc: Gal4-VP16 reporter inhibition counter-screen. AID 2546. Potency, µM (top dose mostly 53.6 µM), for the others: at the highest dose activity, negative = inhibition, hits mostly inhibitors. hit rate 3.5% among 310,000. Drosophila S2 Gal4-VP16 UAS-luciferase, luminescence, 20 h;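 further: Gal4-VP16 expression switched on by copper sulfate through the metallothionein promoter; potency means the concentration at half of the fitted maximal effect; on the % scale 0 is the no-effect control and ±100 the full control effect; nearly all actives have a fitted effect of over 50% in size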
MBNL1-CUG inh: MBNL1-poly(CUG) RNA binding inhibition | hit rate 0.036% among 280,000 | Potency, µM (top dose mostly 57.5 µM), for the others: at the top dose activity change, negative = inhibition, usual class: inhibitors | AID 2675 | TR-FRET MBNL1-His/biotin-(CUG)12 binding, 665/545 ratio; active means well fitted inhibition curve with a large enough effect in the signal ratio, with a control signal flat, not every such curve was filed as active; inconclusive means small, poorly fitted or top-dose-only effect, or effect the other way, or a change in a side signal; inactive means no such curve, though single readings can be large or run the other way; the % refers to the signal ratio; further: potency means the concentration at half of the fitted maximal effect; on the % scale 0 is the no-effect control and ±100 the full control effect
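TR-FRET readout: Ex 340 nm, 665/545 nm emission ratio, normalized to buffer-only (basal) and MBNL1-(CUG)12 controls. Complex of MBNL1-His with Biotin-(CUG)12, compounds 92 nM–58 uM, incubated 60 min at room temperature.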
* hit, by the source's call; ? = inconclusive; · = not tested or not shown; [ ] = another dose, or the depositor's remark. Unless noted, the call rests on the fitted dose curve; in most records, active means well fitted curve in the direction sought with a large enough effect; inconclusive means small, poorly fitted or top-dose-only effect, or another doubt; inactive means no such curve, though single readings can be large; an effect the other way counts as inactive or inconclusive.

SMILES | CBFb RUNX1 block | CtBP-E1A inh | RORgamma inh | Six1-Eya2 inh | Gal4-VP16 FLuc | MBNL1-CUG inh
COc1ccccc1N1CN(CCc2ccccc2)CNC1=S | 8% | 4 | 4% | -1 | ? | -7%
CCCCC(=O)Nc1ccc(S(=O)(=O)N2CCCCC2c2cccnc2)cc1 (configuration not stated) | · | 11 | 16% | -1 | -7% | -4%
Cc1cc(C)n(-c2nc(Nc3ccccc3C(F)(F)F)nc(-n3nc(C)cc3C)n2)n1 | 5% | -7 | 7.1µM* | -1 | 7.1µM* | 3%
C/C(=N\NC(=O)c1ccccc1O)c1ccc(Br)s1 | 7% | -26 | 2µM* | -12 | 2µM* | ?
CN(C)C(=O)C1C2NC(=S)N(c3cccc(Cl)c3)C1(C)Oc1ccc(Cl)cc12 (configuration not stated) | -14% | -16 | 10µM* | -2 | ? | 1%
Cc1nc(NC(=O)/C=C/c2ccccc2)sc1C(=O)Nc1ccccc1Cl | 5% | 0 | 16µM* | 4 | ? | -4%
CC(=O)Nc1ccc(S(=O)(=O)Oc2ccc(N3C(=O)C4CCCCC4C3=O)cc2)cc1 (configuration not stated) | 1% | 3 | ? | -5 | 13µM* | -9%
O=C(c1cc(-c2ccc(Cl)cc2Cl)on1)N1CCN(C(=O)c2ccco2)CC1 | 1% | -1 | 1% | -3 | -2% | 9%
Cc1ccc2cc(NC(=O)C3(C)CCN3CC(C)C)ccc2n1 (configuration not stated) | · | 4 | · | 1 | · | ·
Cc1cc(C(=O)Nc2ccc(OCc3ccccc3)cc2)c(C)o1 | -14% | 6 | ? | -4 | ? | -10%
O=C(CN(c1ccc(Cl)cc1)S(=O)(=O)c1ccc(Cl)c([N+](=O)[O-])c1)NCCc1ccc(F)cc1 | 10% | 5 | 7.9µM* | -6 | 7.1µM* | -5%
Cc1ccccc1N(C(=O)Cn1nnc(-c2ccc(F)cc2)n1)C(C(=O)NC(C)(C)C)c1ccncc1 (configuration not stated) | -12% | -7 | 17% | -11 | -12% | ?
CC(C)N1CC(C(=O)Nc2ccc(Cl)c([N+](=O)[O-])c2)CC1=O (configuration not stated) | · | · | 1% | -1 | -5% | ?
CCOC(=O)C1=C(N)Oc2ccc(Br)cc2[C@@H]1[C@@H](C#N)C(=O)OCC | 10%[21.7 µM] | · | 6% | · | 0% | ·
C(=Nn1cnnc1)c1ccc2c(c1)CCC2 | · | 2 | · | -3 | · | ·
O=C(Nc1nnc(SCc2ccc(F)cc2)s1)c1cccnc1Cl | -7% | -7 | -17% | 0 | -13% | 12%
CCn1c(-c2cc(C3CC3)nc3ccccc23)n[nH]c1=S | -6% | 1 | ? | -1 | -17% | 5%
O=C(CN1CCN(C(=O)CNC(=O)c2ccc(N3CCCC3=O)cc2)CC1)Nc1cccc(F)c1 | · | -1 | · | 7 | · | ·
O=C(NCc1ccc(F)cc1)C(c1ccccc1)c1ccccc1 | · | -1 | -23% | 8 | -3% | 0%
Cc1cccc(OCCN2CSC(=S)N(C)C2)c1 | -2% | 22 | 13µM* | 1 | 14µM* | 1%
CC(C)Sc1cc(Cl)nc(NC(=O)Nc2ccccc2)n1 | · | 0 | 5% | -7 | -16% | 3%
COCCNC(=S)N/N=C(\C)c1ccc(C)c([N+](=O)[O-])c1 | -12% | -16 | 3.5µM* | -10 | 4µM* | ?
O=[N+]([O-])c1cc(S(=O)(=O)N2CCCCC2)ccc1NCCCN1CCOCC1 | 8% | -16 | -6% | -1 | 5% | ?
CC(C)c1ccc(NC(=O)C2Cc3c(-c4ccc5c(c4)OCO5)ccnc3O2)cc1 (configuration not stated) | · | -5 | · | -20 | · | ·
Cc1ccc(-c2nc3s/c(=C\c4ccco4)c(=O)n3n2)cc1 | -18% | 14 | 5% | -11 | 15% | 3%
SMILES | CBFb RUNX1 block | CtBP-E1A inh | RORgamma inh | Six1-Eya2 inh | Gal4-VP16 FLuc | MBNL1-CUG inh
COC(=O)c1cc2c(s1)-c1ccc(OC)cc1CC2 | ? | · | 11% | 8 | -5% | 22%
Cc1cc(=O)[nH]c2c(N=Nc3ccc(O)cc3)c(N)nn12 | 2% | · | ? | -77* | ? | ?
Cc1cc(NCCCn2ccnc2)n2nc(C)c(-c3ccccc3)c2n1 | -2% | -22 | 19% | -15 | 14% | -1%
COc1cc(/C=N/NC(=O)CCC(=O)NCc2ccccc2)cc(OC)c1OC | -4% | -66* | 8% | -12 | -6% | 6%
Cc1nnc(NC(=O)c2sc3ccccc3c2Cl)s1 | 2% | 2 | ? | -3 | 8.9µM* | 45%
Cc1ccc(NC(=S)NCc2ccc(Cl)cc2)c(C)c1 | · | -23 | 4.5µM* | -10 | 4.5µM* | -1%
COC(=O)c1ccccc1NC(=S)NC(=O)COc1ccc(C(C)C)cc1 | 10% | 14 | 11µM* | 13 | ? | -11%
C/C(=N\NC(=O)c1ccccc1F)c1cccc(NC(=O)c2ccccc2)c1 | · | 3 | -17% | -4 | -5% | 0%
CCOc1ccc(NC(=S)Nc2ccccc2C2(C)CC2)cc1 | -1% | -2 | 7.9µM* | -6 | ? | -7%
CCc1cccc(CC)c1-n1c(-c2cccnc2)n[nH]c1=S | 1% | 2 | 3.5µM* | -3 | 16µM* | 0%
CC(C)COc1ccc(CNC(=S)N/N=C/c2ccc([N+](=O)[O-])cc2)cc1 | -10% | -5 | 1.4µM* | -9 | 4.5µM* | -1%
Cc1ccc(O)c(-c2cc(-c3cccc(Br)c3)n[nH]2)c1 | 2% | -1 | -2% | -4 | -17% | -8%
Cc1ccccc1NC(=S)NCCSc1ccc(Cl)cc1 | -2% | -3 | 2.2µM* | 0 | ? | -6%
CCC(c1nnc(SCC(=O)NC23CC4CC(CC(C4)C2)C3)o1)N(C)C (configuration not stated) | 5% | 3 | -21% | 4 | -10% | -3%
Cc1ccc(NCc2ccc(O)c3ncccc23)cc1 | -2% | -78* | 1µM* | -72* | 1.8µM* | 8%
N#Cc1ccc(CN2CC[C@@]3(CCCN(C(=O)c4cc(C(F)(F)F)cc(C(F)(F)F)c4)C3)C2)cc1 | · | · | 2% | · | 13% | ·
CC12CCC(=O)N1C(C(=O)NCCc1ccccc1)CS2 (configuration not stated) | · | 2 | 7.9µM* | 1 | 16µM* | -1%
CN(C)c1ccc(-c2ccc3ncnc(N(C)Cc4ccco4)c3c2)cc1 | · | · | 4% | · | 7% | ·
COc1cccc(/C=N/n2c(-c3cc(C)[nH]n3)n[nH]c2=S)c1O | -8% | -81* | ? | -68* | -12% | 2%
CC(=O)NCCNc1nc(NCC2CC2)nc2cc(-c3ccccc3)sc12 | · | -13 | · | -12 | · | ·
S=c1[nH]nc(C2CCCCC2)n1/N=C/c1cccc(Cl)c1Cl | · | -8 | 3.5µM* | -20 | 5µM* | -1%

High-throughput results as filed in PubChem BioAssay.
